# Measurements reported in article PMC7862700, “An all-to-all approach to the identification of sequence-specific readers for epigenetic DNA modifications on cytosine”.
# Tests used:
# Experiment in all cases: DAPPL (digital affinity profiling via proximity ligation, sequencing); 10 mM Tris-HCl pH 7.5, 50 mM NaCl, 1 mM DTT, 4% glycerol, room temperature, 30 min; GST-TFs on glutathione beads, 16-mer random dsDNA library, 0.1% formaldehyde crosslink after washing; high values mean tight binding
# [1] = target: T1, FLI1 (Homo sapiens, UniProt Q01543 1-452); conditions: protein: recombinant; tags: N-terminal GST; dsDNA, one strand shown
# T1 sequence: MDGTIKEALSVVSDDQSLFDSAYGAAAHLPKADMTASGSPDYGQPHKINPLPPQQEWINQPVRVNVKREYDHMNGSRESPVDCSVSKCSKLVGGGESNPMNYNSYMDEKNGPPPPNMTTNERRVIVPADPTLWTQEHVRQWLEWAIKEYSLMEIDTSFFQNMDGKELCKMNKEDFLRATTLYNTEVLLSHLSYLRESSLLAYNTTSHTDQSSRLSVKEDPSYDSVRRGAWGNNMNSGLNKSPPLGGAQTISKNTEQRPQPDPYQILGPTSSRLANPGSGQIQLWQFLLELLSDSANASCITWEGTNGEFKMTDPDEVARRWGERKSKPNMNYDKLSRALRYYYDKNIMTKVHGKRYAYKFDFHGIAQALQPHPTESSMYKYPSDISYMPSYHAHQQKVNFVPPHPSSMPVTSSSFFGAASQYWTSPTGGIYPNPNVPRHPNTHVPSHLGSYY
# Procedure, shortened: (§1)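 Human transcription factors fused to GST were expressed in yeast, captured on glutathione beads, given DNA barcodes and pooled with a GST-only negative control. Pools were incubated with 200 nmole of a 16-mer random double-stranded DNA library in Tris/NaCl/DTT/glycerol buffer at room temperature for 30 min. They were then washed, crosslinked with 0.1% formaldehyde, proximity-ligated (BsaI/T4 ligase, 1 h, 37 °C), PCR-amplified and sequenced on an Illumina NextSeq500. Binding signal is each 6-mer's read frequency for a factor divided by its frequency for the GST control.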
# [2] = target: T2, ELK1 (Homo sapiens, UniProt P19419 1-428); conditions: protein: recombinant; tags: N-terminal GST; dsDNA, one strand shown
# T2 sequence: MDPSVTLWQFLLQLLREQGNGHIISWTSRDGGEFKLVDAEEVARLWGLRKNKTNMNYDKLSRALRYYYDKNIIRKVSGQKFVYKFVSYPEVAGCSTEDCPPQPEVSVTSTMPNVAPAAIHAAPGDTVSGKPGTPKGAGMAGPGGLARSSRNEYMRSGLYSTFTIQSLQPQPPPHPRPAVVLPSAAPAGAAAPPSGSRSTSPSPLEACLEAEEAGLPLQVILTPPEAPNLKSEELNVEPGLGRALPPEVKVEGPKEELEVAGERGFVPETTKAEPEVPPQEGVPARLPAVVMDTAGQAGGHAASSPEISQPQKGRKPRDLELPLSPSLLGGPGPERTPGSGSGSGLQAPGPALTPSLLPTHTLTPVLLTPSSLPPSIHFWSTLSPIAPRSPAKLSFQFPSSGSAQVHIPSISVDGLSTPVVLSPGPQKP
# Procedure, shortened: as §1
# [3] = target: T3, GABPA (Homo sapiens, UniProt Q06546 1-454); conditions: protein: recombinant; tags: N-terminal GST; dsDNA, one strand shown
# T3 sequence: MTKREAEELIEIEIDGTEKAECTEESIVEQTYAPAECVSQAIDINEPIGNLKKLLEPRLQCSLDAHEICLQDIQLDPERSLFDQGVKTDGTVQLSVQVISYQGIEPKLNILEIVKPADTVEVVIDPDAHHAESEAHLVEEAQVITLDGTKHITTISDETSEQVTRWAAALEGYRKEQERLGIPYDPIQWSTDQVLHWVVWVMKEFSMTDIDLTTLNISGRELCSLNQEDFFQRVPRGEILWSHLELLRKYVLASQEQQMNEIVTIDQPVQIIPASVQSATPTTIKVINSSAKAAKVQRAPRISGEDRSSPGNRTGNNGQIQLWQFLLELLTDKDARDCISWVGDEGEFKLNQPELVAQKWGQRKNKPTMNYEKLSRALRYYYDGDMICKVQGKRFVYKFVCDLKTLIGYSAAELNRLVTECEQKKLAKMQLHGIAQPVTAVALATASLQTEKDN
# Procedure, shortened: as §1
# [4] = target: T4, ERG (Homo sapiens, UniProt P11308 1-479); conditions: protein: recombinant; tags: N-terminal GST; dsDNA, one strand shown
# T4 sequence: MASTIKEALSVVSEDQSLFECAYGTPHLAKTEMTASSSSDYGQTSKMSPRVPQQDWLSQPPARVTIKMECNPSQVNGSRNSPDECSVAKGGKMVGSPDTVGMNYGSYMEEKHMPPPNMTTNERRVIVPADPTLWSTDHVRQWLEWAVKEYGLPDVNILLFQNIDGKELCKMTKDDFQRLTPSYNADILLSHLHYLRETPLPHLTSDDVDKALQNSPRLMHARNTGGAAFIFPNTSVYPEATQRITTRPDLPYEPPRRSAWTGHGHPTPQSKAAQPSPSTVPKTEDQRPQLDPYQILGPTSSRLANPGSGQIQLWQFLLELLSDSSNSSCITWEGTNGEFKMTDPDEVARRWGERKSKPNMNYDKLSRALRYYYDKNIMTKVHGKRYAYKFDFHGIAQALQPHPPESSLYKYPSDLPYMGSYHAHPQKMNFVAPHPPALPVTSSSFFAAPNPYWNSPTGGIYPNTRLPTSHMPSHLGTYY
# Procedure, shortened: as §1
# [5] = target: ELF1 (Homo sapiens, UniProt P32519 1-619); conditions: protein: recombinant; tags: N-terminal GST; dsDNA, one strand shown
# Chain of ELF1 (P32519 whole entry): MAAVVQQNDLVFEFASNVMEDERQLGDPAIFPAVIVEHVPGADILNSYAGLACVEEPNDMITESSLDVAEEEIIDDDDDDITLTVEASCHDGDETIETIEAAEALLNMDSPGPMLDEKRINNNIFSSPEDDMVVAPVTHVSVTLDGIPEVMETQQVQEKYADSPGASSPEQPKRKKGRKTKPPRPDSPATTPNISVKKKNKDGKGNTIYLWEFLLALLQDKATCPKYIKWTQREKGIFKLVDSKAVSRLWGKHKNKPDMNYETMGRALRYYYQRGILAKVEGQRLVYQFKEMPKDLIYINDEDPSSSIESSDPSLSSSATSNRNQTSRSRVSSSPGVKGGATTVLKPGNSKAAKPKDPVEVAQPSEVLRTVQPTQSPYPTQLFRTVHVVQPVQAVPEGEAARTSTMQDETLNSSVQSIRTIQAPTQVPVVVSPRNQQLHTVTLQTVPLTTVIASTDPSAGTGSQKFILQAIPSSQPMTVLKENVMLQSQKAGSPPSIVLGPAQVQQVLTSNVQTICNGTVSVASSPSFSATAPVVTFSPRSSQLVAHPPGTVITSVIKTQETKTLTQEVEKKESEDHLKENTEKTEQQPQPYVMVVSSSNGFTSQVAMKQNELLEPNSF
# Procedure, shortened: as §1
# [6] = target: T5, EHF (Homo sapiens, UniProt Q9NZC4 1-300); conditions: protein: recombinant; tags: N-terminal GST; dsDNA, one strand shown
# T5 sequence: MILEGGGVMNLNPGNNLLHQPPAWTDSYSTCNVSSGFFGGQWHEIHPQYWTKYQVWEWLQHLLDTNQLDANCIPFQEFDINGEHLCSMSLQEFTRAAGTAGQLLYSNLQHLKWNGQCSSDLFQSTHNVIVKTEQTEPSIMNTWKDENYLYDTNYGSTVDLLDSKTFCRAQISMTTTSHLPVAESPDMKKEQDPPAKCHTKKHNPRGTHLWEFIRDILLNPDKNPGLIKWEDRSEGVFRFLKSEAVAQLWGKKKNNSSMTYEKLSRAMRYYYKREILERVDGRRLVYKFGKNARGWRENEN
# Procedure, shortened: as §1
# [7] = target: SPI1 (Homo sapiens, UniProt P17947 1-270); conditions: protein: recombinant; tags: N-terminal GST; dsDNA, one strand shown
# Procedure, shortened: as §1
# [8] = target: SPIB (Homo sapiens, UniProt Q01892 1-262); conditions: protein: recombinant; tags: N-terminal GST; dsDNA, one strand shown
# Chain of SPIB (Q01892 whole entry): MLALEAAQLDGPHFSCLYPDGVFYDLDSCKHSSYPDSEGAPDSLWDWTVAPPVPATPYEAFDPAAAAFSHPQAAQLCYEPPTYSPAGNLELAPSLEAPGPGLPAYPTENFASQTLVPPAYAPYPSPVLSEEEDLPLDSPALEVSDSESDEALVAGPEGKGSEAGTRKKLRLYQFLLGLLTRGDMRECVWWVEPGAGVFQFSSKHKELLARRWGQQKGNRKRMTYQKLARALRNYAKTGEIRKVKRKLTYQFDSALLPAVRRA
# Procedure, shortened: as §1
# [9] = target: T6, ELK3 (Homo sapiens, UniProt P41970 1-407); conditions: protein: recombinant; tags: N-terminal GST; dsDNA, one strand shown
# T6 sequence: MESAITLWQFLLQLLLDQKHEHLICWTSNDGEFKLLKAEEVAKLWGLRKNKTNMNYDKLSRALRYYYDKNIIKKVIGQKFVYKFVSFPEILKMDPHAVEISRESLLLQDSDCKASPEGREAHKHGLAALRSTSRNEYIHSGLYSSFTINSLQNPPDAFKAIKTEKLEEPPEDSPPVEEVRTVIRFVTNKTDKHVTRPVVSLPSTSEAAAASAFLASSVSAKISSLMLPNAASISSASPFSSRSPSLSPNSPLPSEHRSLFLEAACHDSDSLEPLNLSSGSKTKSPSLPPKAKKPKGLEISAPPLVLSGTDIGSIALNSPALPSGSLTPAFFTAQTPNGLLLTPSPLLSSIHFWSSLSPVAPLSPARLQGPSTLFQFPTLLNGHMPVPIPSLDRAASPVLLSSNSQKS
# Procedure, shortened: as §1
# [10] = target: T7, FEV (Homo sapiens, UniProt Q99581 1-238); conditions: protein: recombinant; tags: N-terminal GST; dsDNA, one strand shown
# T7 sequence: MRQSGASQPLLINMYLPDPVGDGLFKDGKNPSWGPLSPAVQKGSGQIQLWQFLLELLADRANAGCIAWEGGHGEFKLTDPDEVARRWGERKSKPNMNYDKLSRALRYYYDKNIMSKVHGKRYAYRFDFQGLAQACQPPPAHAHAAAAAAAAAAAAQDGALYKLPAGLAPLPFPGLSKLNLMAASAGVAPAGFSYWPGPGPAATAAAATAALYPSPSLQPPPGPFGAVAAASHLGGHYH
# Procedure, shortened: as §1
# [11] = target: ETV5 (Homo sapiens, UniProt P41161 1-510); conditions: protein: recombinant; tags: N-terminal GST; dsDNA, one strand shown
# Chain of ETV5 (P41161 whole entry): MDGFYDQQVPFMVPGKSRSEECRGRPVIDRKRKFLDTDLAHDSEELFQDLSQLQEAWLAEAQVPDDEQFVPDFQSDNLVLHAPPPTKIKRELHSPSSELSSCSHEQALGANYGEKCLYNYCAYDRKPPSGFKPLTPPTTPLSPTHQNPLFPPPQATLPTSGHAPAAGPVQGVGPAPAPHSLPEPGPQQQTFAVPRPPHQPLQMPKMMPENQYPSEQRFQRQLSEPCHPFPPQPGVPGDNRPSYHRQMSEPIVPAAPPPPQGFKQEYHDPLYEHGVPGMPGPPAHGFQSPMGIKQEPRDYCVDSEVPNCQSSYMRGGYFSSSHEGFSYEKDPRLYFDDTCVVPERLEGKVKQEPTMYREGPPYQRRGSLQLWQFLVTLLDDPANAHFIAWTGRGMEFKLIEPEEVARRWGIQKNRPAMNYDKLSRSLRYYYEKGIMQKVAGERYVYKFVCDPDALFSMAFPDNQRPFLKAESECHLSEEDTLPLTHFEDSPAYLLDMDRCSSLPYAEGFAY
# Procedure, shortened: as §1
# [12] = target: HSF1 (Homo sapiens, UniProt Q00613 1-529); conditions: protein: recombinant; tags: N-terminal GST; chain copies: 3; dsDNA, one strand shown
# Chain of HSF1 (Q00613 whole entry): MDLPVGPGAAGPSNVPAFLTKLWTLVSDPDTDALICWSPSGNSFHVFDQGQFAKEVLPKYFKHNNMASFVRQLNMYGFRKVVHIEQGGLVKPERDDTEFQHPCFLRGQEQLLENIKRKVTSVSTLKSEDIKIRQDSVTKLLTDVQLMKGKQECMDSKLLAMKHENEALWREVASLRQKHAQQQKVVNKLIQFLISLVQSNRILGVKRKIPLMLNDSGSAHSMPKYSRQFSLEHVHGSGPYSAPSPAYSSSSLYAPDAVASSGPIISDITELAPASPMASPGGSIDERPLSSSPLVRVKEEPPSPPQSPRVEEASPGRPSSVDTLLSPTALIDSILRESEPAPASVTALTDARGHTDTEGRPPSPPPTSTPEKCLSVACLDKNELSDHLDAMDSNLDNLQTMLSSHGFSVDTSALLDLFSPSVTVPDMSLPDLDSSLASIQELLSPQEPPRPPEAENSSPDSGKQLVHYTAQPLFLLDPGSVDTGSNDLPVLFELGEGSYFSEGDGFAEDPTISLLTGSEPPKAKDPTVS
# Procedure, shortened: as §1
# [13] = target: T8, SPIC (Homo sapiens, UniProt Q8N5J4 1-248); conditions: protein: recombinant; tags: N-terminal GST; dsDNA, one strand shown
# T8 sequence: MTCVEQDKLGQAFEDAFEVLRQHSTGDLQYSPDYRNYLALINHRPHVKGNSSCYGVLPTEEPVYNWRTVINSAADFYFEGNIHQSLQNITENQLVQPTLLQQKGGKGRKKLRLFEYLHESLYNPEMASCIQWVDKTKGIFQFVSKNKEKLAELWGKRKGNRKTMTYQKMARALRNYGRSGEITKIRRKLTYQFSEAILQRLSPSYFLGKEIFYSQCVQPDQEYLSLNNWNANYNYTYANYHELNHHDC
# Procedure, shortened: as §1
# [14] = target: ELF4 (Homo sapiens, UniProt Q99607 1-663); conditions: protein: recombinant; tags: N-terminal GST; dsDNA, one strand shown
# Chain of ELF4 (Q99607 whole entry): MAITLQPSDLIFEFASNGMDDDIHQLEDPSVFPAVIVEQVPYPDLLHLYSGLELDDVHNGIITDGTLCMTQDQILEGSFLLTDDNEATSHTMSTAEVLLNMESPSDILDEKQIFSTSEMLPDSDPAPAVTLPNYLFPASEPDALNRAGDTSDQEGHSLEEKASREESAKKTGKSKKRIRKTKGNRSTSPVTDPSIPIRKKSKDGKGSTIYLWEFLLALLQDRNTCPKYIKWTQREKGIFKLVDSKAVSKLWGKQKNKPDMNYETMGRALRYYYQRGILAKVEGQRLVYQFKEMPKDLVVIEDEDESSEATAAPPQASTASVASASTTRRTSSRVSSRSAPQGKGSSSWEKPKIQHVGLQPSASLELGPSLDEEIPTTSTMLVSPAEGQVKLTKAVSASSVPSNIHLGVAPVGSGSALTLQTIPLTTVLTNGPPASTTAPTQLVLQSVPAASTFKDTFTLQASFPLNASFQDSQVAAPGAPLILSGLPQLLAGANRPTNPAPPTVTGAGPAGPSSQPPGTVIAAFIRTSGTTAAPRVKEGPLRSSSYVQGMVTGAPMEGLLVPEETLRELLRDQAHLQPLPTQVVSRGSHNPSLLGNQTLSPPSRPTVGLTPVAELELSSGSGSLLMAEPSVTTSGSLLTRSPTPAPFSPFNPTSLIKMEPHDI
# Procedure, shortened: as §1
# [15] = target: T9, ELK4 (Homo sapiens, UniProt P28324-2 1-405); conditions: protein: recombinant; tags: N-terminal GST; dsDNA, one strand shown
# T9 sequence: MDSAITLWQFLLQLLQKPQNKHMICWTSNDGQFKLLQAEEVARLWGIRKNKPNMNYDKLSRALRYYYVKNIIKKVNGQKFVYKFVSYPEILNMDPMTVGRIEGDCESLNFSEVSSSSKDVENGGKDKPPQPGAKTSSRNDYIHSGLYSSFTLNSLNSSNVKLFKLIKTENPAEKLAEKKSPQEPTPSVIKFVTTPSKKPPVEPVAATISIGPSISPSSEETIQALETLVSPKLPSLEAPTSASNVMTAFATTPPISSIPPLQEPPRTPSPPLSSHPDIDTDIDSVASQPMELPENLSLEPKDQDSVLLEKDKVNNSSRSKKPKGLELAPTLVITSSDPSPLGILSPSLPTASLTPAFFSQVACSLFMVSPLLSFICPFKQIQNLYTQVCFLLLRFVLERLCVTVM
# Procedure, shortened: as §1
# [16] = target: T10, ETV2 (Homo sapiens, UniProt O00321 1-342); conditions: protein: recombinant; tags: N-terminal GST; dsDNA, one strand shown
# T10 sequence: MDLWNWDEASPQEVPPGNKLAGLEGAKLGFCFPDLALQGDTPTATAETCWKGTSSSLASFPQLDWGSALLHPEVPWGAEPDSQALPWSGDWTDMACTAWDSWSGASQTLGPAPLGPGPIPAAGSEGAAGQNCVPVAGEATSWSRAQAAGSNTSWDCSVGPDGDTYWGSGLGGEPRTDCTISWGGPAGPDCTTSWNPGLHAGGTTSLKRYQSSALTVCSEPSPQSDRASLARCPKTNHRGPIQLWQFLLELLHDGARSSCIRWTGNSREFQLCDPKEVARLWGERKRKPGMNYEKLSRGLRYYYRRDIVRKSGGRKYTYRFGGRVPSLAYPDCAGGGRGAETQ
# Procedure, shortened: as §1
# [17] = target: T11, ELF3 (Homo sapiens, UniProt P78545 1-371); conditions: protein: recombinant; tags: N-terminal GST; dsDNA, one strand shown
# T11 sequence: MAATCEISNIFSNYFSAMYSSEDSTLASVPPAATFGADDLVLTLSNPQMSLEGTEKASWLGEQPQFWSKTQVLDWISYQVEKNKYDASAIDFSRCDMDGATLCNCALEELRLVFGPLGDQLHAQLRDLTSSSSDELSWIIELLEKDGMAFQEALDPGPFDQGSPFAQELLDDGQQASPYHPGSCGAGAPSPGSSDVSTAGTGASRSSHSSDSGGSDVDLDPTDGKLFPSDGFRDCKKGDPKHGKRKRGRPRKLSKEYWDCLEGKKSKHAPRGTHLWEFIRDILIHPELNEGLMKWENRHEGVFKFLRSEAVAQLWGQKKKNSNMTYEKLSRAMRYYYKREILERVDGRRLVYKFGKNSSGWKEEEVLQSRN
# Procedure, shortened: as §1
# [18] = target: CRX (Homo sapiens, UniProt O43186 1-299); conditions: protein: recombinant; tags: N-terminal GST; dsDNA, one strand shown
# Chain of CRX (O43186 whole entry): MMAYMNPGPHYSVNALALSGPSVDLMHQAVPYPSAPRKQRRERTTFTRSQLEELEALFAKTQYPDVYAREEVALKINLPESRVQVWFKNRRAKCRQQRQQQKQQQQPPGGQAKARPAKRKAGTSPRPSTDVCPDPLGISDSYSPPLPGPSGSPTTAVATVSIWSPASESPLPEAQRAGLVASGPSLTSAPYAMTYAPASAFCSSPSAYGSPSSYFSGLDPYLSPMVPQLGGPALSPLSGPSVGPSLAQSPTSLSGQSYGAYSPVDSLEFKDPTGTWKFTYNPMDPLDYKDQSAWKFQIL
# Procedure, shortened: as §1
# [19] = target: ETV1 (Homo sapiens, UniProt P50549 1-477); conditions: protein: recombinant; tags: N-terminal GST; dsDNA, one strand shown
# Chain of ETV1 (P50549 whole entry): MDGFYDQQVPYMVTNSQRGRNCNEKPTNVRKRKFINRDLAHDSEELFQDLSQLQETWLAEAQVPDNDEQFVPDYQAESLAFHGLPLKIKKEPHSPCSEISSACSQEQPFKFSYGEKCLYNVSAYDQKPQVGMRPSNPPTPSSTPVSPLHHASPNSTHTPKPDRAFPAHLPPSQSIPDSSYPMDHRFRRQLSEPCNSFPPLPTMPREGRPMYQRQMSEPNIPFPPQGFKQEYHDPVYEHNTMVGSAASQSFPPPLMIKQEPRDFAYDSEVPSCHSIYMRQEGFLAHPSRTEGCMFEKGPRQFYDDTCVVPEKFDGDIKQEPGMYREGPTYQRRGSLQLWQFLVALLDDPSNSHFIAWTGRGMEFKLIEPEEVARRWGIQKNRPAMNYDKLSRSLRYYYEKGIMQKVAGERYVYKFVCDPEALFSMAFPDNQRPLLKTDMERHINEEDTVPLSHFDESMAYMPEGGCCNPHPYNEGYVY
# Procedure, shortened: as §1
sequence,measurement,setting,value
GGCTTC,binding signal,[1],"1.68 fold enrichment (6-mer frequency, TF over GST control)"
same,binding signal,[2],"1.8 fold enrichment (6-mer frequency, TF over GST control)"
same,binding signal,[3],"1.57 fold enrichment (6-mer frequency, TF over GST control)"
same,binding signal,[4],"1.79 fold enrichment (6-mer frequency, TF over GST control)"
same,binding signal,[5],"1.62 fold enrichment (6-mer frequency, TF over GST control)"
same,binding signal,[6],"1.78 fold enrichment (6-mer frequency, TF over GST control)"
same,binding signal,[7],"1.65 fold enrichment (6-mer frequency, TF over GST control)"
same,binding signal,[8],"1.78 fold enrichment (6-mer frequency, TF over GST control)"
same,binding signal,[9],"1.81 fold enrichment (6-mer frequency, TF over GST control)"
same,binding signal,[10],"1.77 fold enrichment (6-mer frequency, TF over GST control)"
same,binding signal,[11],"1.69 fold enrichment (6-mer frequency, TF over GST control)"
same,binding signal,[12],"1.45 fold enrichment (6-mer frequency, TF over GST control)"
same,binding signal,[13],"1.6 fold enrichment (6-mer frequency, TF over GST control)"
same,binding signal,[14],"1.55 fold enrichment (6-mer frequency, TF over GST control)"
same,binding signal,[15],"1.44 fold enrichment (6-mer frequency, TF over GST control)"
same,binding signal,[16],"1.76 fold enrichment (6-mer frequency, TF over GST control)"
same,binding signal,[17],"1.64 fold enrichment (6-mer frequency, TF over GST control)"
same,binding signal,[18],"1.25 fold enrichment (6-mer frequency, TF over GST control)"
same,binding signal,[19],"1.6 fold enrichment (6-mer frequency, TF over GST control)"
